HepG2 viability = counter-screen for TGF-b inhibitors: cytotoxicity in HepG2 cells. 410,000 tested, 0.76% active. Potency, µM (top dose mostly 46.1 µM), for the others: at the top dose activity change, negative = cytotoxicity, hits mostly cytotoxic. HepG2 CAGA-GFP viability, ATP luminescence, 18 h. AID 588856
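CellTiter-Glo luminescence gave cytotoxicity after 18 hours at 37 degrees C. The cells were HepG2 CAGA-GFP in 1% FBS DMEM, stimulated with 500 pg/mL TGF-beta after compound addition. %Activity was normalised to no-cell wells (complete cell-killing) and DMSO (no toxicity), and curves were fitted and classified.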
HT1080NT lethal = kills 2HG-producing HT-1080-NT fibrosarcoma cells; HT-1080-NT fibrosarcoma viability, CellTiter-Glo ATP luminescence, 48 h; Potency, µM (series often up to 46.1 µM), for the others: at the top dose activity, negative = less viability, actives largely listed as cytotoxic; 360,000 tested, 1.6% active; AID 686970;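 also: NT is the 2HG producing partner of a matched IDH1 knockdown line; 0% = DMSO-treated cells and -100% = media-only wells without cells; nearly all actives have a fitted effect of over 55% in size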
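Viability by CellTiter-Glo luminescence after 48 h compound exposure at 37C of HT-1080-NT cells (750/well, RPMI, 5% FBS). % activity scaled between DMSO wells and medium-only wells, then curve-fitted and categorized by curve class.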
ATXN viability = viability counter-screen for ATXN expression inhibitors | 400,000 tested, 0.49% active | AID 651635 | Potency, µM (highest dose often 56.7 µM), actives largely listed as cytotoxic | S2 cells (HEK-293 line with an ATXN2-luciferase reporter) viability, CellTiter-Fluor protease fluorescence, 24 h; also: nearly all actives have a fitted effect of over 40% in size
HT1080 IDH1KD tx = toxicity to HT-1080 IDH1 knockdown cells (counter line); AID 686971; HT-1080 IDH1 knockdown viability, ATP luminescence, 48 h; Potency, µM (highest dose often 46.1 µM), for inactives: at the highest dose activity, negative = toxicity, actives largely listed as cytotoxic; 360,000 tested, 2% active;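 also: 0% = DMSO wells and -100% = cell-free medium wells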
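% activity derives from luminescence (CellTiter-Glo), normalised to DMSO and no-cell wells. HT-1080-IDH1KD cells, 750/well, had 48 h compound exposure at 37 °C.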
TGFb SMAD3 inh = TGF-b pathway inhibition | AID 588855 | Potency, µM (series often up to 46.1 µM), without a hit: top-dose activity, negative = inhibition, actives largely listed as inhibitors | 410,000 tested, 1.2% active | HepG2 CAGA-GFP TGF-b/SMAD3 reporter, GFP fluorescence, 18 h; TGF-beta stimulated, 500 pg/mL final; also: % is scaled to controls: 0 for no effect and ±100 for the full control effect; nearly all actives have a fitted effect of over 65% in size
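Smad-responsive CAGA-GFP expression was quantified in HEPG2 cells exposed to compounds and 500 pg/mL final TGF-beta for 18 h at 37 degrees C; unstimulated wells defined full inhibition.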
ATXN2 expr inh = reduces ATXN2 reporter expression in HEK-293 cells. 360,000 tested, 0.72% active. HEK-293 ATXN2-luciferase reporter, luminescence, 24 h. AID 1745845. Potency, µM (highest dose often 57 µM), for the others: top-dose activity change, negative = inhibition, most hits filed as inhibitors; also: % is scaled to controls: 0 for no effect and ±100 for the full control effect; nearly all actives have a fitted effect of over 55% in size
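ATXN2-luciferase reporter cells (luciferase flanked by upstream and downstream ATXN2 gene portions) were treated 24 h at 37 °C with compounds at up to 57 uM. SteadyGlo luminescence gave expression; GF-AFC fluorescence gave viability.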
* hit, by the source's call; i = inactive; ? = inconclusive; . = no result shown; ! = a repeat was not active. Only some compounds are listed: those with a hit (about 3.8% of all), similar ones and a draw of the others. Calls follow the shape of the dose curve; as a rule, active = well fitted curve in the direction sought with a large enough effect; inconclusive = small, poorly fitted or top-dose-only effect, or another doubt; inactive = no such curve, though single readings can be large; an effect the other way counts as inactive or inconclusive. Potency is read from the fitted curve at half-maximal effect.

SMILES	HepG2 viability	HT1080NT lethal	ATXN viability	HT1080 IDH1KD tx	TGFb SMAD3 inh	ATXN2 expr inh
CCc1ccc(-n2c(SCc3cccc(F)c3)nc3[nH]ncc3c2=O)cc1	20µM*	.	?	.	?	?
Cc1cc(C)cc(NC(=O)C2CCN(S(=O)(=O)c3cccc(-c4noc(C)n4)c3)CC2)c1	0%	.	i	.	?	-22%
O=C1NC(=O)C(=Cc2ccc3c(c2)OC(F)(F)O3)S1	.	.	.	.	.	51%
COC(=O)C1=C(C)N(c2ccc(S(N)(=O)=O)cc2)C(=O)C1	2%	12%	i	9%	4%	0%
CCc1ccc(-c2csc(NC(=O)C3=NN(c4ccccc4)C(=O)CC3)n2)cc1	-14%	?	i	?	-29%	.
COc1ccc(C(=O)N/N=C(\c2ccccc2)c2ccccn2)cc1	-7%	?	10µM*	?	?	3.2µM*
CCOc1ccc(C(CC(=O)O)N2Cc3ccccc3C2=O)cc1OC (configuration not stated)	6%	.	i	.	12%	-2%
O=C1C(=Cc2ccccc2[N+](=O)[O-])Cc2ccccc21	18µM*	?	?	?	13µM*	.
COC(=O)c1ccc(NC(=O)CN2CCCN(Cc3ccc(Cl)cc3)S2(=O)=O)cc1	-18%	.	i	.	?	-22%
COc1ccc(Br)cc1/C=C/C(=O)c1ccc(NC(C)=O)cc1	16µM*	?	?	?	?	22µM*
Cc1ccc(C(=O)O)cc1N1C(=O)c2cccc3c([N+](=O)[O-])ccc(c23)C1=O	-12%	16µM*	.	?	?	?
COc1cc(=O)n2c(c1C(=O)NCc1nccs1)CCN(Cc1ccccc1F)CC2	.	.	i	.	.	.
C/C(N=Nc1nc2ccccc2s1)=N\Nc1ccccc1O	-97%	13µM*	?	15µM*	11µM*	?
CC1(C)CC(=O)C2=C(C1)NC1=C(C(=O)c3ccccc31)C2c1ccc(Cl)cc1 (configuration not stated)	-45%	-14%	?	18µM*	?	0%
COc1c(O[C@@H]2O[C@H](CO)[C@@H](O)[C@H](O)[C@H]2O)cc2c(c1OC)-c1ccc(SC)c(=O)cc1C(NC(C)=O)CC2 (some centres not stated)	-3%	?	i	?	-1%	15%
COc1ccccc1N=c1oc2cc(O)ccc2cc1C(N)=O	10µM*	23µM*	.	?	24%	-5%
CCOC(=O)/C=C/C(=O)Nc1ccc(S(=O)(=O)N(C)c2ccccc2)cc1	-3%	?	i	21µM*	?	?
CSc1nc2ccc(NC(=O)c3ccccn3)cc2s1	-25%	15µM*	i	12µM*	-20%	?
Cc1ccccc1CN1[C@@H](CC2CCCCC2)COCCS1(=O)=O	11µM*!	-8%	?	-14%	11µM*	-33%
CCC(=O)OCC(=O)[C@@]1(OC(=O)CC)[C@H](C)C[C@H]2[C@H]3[C@H]([C@@H](O)C[C@@]21C)[C@@]1(C)C=CC(=O)C=C1C[C@H]3Cl	.	.	i	.	.	.
CCc1ccccc1NC(=O)c1ccc2c(c1)CCCN2S(C)(=O)=O	-11%	.	i	.	33%	9%
CC(=O)N(C(C)=O)N1C(=O)C2C3c4ccccc4C(c4ccccc43)C2C1=O (configuration not stated)	-21%	21µM*	i	13µM*	?	.
COc1ccc(S(=O)(=O)Nc2ccc3oc(C)c(C(=O)O)c3c2)cc1	-5%	-1%	i	-2%	1%	-1%
COc1ccc(CN2CCC(n3cc(C(=O)N4CCCCC4)nn3)CC2)c(OC)c1	.	.	i	.	.	.
O=C1C=C(Nc2ccccc2O)c2ccccc2C1=O	2.5µM*	?	?	?	1.8µM*	14µM*
SMILES	HepG2 viability	HT1080NT lethal	ATXN viability	HT1080 IDH1KD tx	TGFb SMAD3 inh	ATXN2 expr inh
COC(=O)C[C@H]1c2ccccc2S(=O)(=O)N1c1ccc(N(C)C)cc1	5%	.	.	.	-2%	.
CCCCCCCC(=O)[O-].CCCCCCCC(=O)[O-].[Zn+2]	.	.	i	.	.	-2%
C=CCOC(=O)C1=C(C)NC(SC)=C(C#N)C1c1cccs1 (configuration not stated)	-19%	9.2µM*	i	18µM*	2%	?
Cc1ccc(-c2csc3ncnc(Sc4nnnn4-c4ccccc4)c23)cc1	-97%	.	.	.	6.3µM*	.
O=C(c1cscn1)N1CCOc2ccc(CN3CCC(Oc4cccnc4)CC3)cc2C1	.	.	i	.	.	.
COc1ccccc1CN1CCC(CNS(=O)(=O)c2cc(-c3onc(C)c3C)ccc2OC)CC1	-16%	18µM*	i	18µM*	?	-36%
Cc1ccc(S(=O)(=O)Nc2ccc(O)c3ccccc23)c(C)c1	-95%	29µM*	?	?	?	-39%

Screens as filed in PubChem BioAssay.
